Assay results reported in PubChem BioAssay AID720697 (Broad Institute, 2013).
Entries with a potency or affinity are not part of this list. Inconclusive results are not listed. Unmarked numbers belong to inactive results.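 How the source made its calls: active means signal loss with fitted half-maximal concentration at or below twice the top valid tested dose in every test run; inconclusive means runs disagree, flat 30 to 70% signal loss, or poor fit; inactive means all runs flat, opposite direction, or potency beyond limit.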

Test: general mammalian cell viability loss – inhibitor set, cherry-pick, set 2, cytotoxicity control for miR-122 modulator project, dose response (AID 720697);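 further: 0% = median of neutral control wells and -100% = MG132 positive control wells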
Conditions: HEK293T viability, CellTiter-Glo luminescence, 48 h; series mostly up to 26 µM; activity change, negative = cytotoxicity: at the top concentration

Which “activity change, negative = cytotoxicity” value does the source give for `CCCNC(=O)C[C@@H]1CC[C@@H]2[C@@H](COc3ccc(NS(=O)(=O)c4ccccc4C)cc3C(=O)N2C)O1` here?
Its value is 43.8%.

For `CCCNC(=O)C[C@H]1CC[C@@H]2[C@@H](COc3ccc(NC(=O)c4ccc5c(c4)OCO5)cc3C(=O)N2C)O1`, which “activity change, negative = cytotoxicity” value is on record?
The value was 139% [at 23.5 µM].

For `CCN(C[C@@H]1[C@@H](c2ccccc2)[C@@H](CO)N1S(C)(=O)=O)C(=O)C1CC1`, which “activity change, negative = cytotoxicity” value is on record?
Its value is 135%.

Which “activity change, negative = cytotoxicity” value does the source give for `CC#CCCCC(=O)Nc1ccccc1C(=O)O` here?
Its value is 81.9%.

For `O=C(CN1CCN(c2nc(-c3ccccc3)cs2)CC1)Nc1ccc2c(c1)OCO2`, which “activity change, negative = cytotoxicity” value is on record?
Its value is 59.5%.

For `CCCCC(=O)OCC(=O)c1[nH]c(C)c(C(=O)OCC)c1C`, which “activity change, negative = cytotoxicity” value is on record?
The value was 58.2%.

With `CCCCNC(=O)Nc1nnc(-c2ccc(OCC)cc2)o1` as the compound, how does the “activity change, negative = cytotoxicity” value read?
The value was -4.04%.

Which “activity change, negative = cytotoxicity” value does the source give for `C[C@H](NC(=O)C[C@H]1CC[C@@H]2[C@@H](COc3ccc(NS(=O)(=O)c4ccc(Cl)cc4)cc3C(=O)N2C)O1)c1ccccc1` here?
Its value is 77.1%.

For `COc1ccccc1C#Cc1ccc2c(c1)O[C@H](CN(C)Cc1cccnc1)[C@H](C)CN([C@@H](C)CO)S2(=O)=O`, which “activity change, negative = cytotoxicity” value is on record?
The value was 12.4%.

For `Cc1c(CC(=O)NCCCC(=O)O)c(=O)oc2cc3occ(-c4ccccc4)c3cc12`, which “activity change, negative = cytotoxicity” value is on record?
Its value is 75.4%.

For `CC(=O)c1ccc(Nc2nc3ccc(C)cc3n3cnnc23)cc1`, which “activity change, negative = cytotoxicity” value is on record?
Its value is 52.6%.

With `CN1C(=O)c2cc(NC(=O)c3ccc(C(F)(F)F)cc3)ccc2OC[C@H]2O[C@H](CC(=O)NCc3ccc4c(c3)OCO4)CC[C@@H]21` as the compound, how does the “activity change, negative = cytotoxicity” value read?
Its value is -12.6%.

For `COc1cccc(CNC(=O)C[C@@H]2CC[C@@H]3[C@H](COc4ccc(NC(C)=O)cc4C(=O)N3C)O2)c1`, which “activity change, negative = cytotoxicity” value is on record?
The value was 74.7%.

Which “activity change, negative = cytotoxicity” value does the source give for `CCCNC(=O)N1C[C@@H]2[C@H](c3ccccc31)[C@H](CO)N2C(=O)C1CCOCC1` here?
The value was 11.1%.

Which “activity change, negative = cytotoxicity” value does the source give for `CN1C(=O)c2cc(NC(=O)Nc3ccccc3F)ccc2OC[C@@H]2O[C@@H](CC(=O)NCc3ccc(-c4ccccc4)cc3)CC[C@@H]21` here?
Its value is 9.96%.

With `CCCNC(=O)C[C@H]1CC[C@@H]2[C@H](COc3ccc(NS(=O)(=O)c4ccccc4C)cc3C(=O)N2C)O1` as the compound, how does the “activity change, negative = cytotoxicity” value read?
Its value is 18.6% [at 23.5 µM].

With `COc1ccccc1CNc1nc(Nc2ccccc2Cl)c2sccc2n1` as the compound, how does the “activity change, negative = cytotoxicity” value read?
The value was 42%.

With `CN1C(=O)c2cc(NC(=O)Nc3cccc(Cl)c3)ccc2OC[C@@H]2O[C@H](CC(=O)NCCc3ccncc3)CC[C@H]21` as the compound, how does the “activity change, negative = cytotoxicity” value read?
The value was 142%.

Which “activity change, negative = cytotoxicity” value does the source give for `C/C=C/c1ccc([C@@H]2[C@@H](CO)N(C(C)=O)[C@@H]2CN(CC)C(=O)CN(C)C)cc1` here?
The value was 39.3%.

Which “activity change, negative = cytotoxicity” value does the source give for `O=C(NCC(c1cccnc1)N1CCOCC1)NC1CCCCC1` (centres undefined) here?
The value was 83.2%.

Which “activity change, negative = cytotoxicity” value does the source give for `Cc1cc(C)cc(Oc2ccc(NC(=O)C3CC=CCC3C(=O)O)cc2)c1` (centres undefined) here?
The value was 12.6%.

With `COc1cccc(-c2csc(N3CCN(CC(=O)Nc4ccc5c(c4)OCO5)CC3)n2)c1` as the compound, how does the “activity change, negative = cytotoxicity” value read?
The value was 23.7%.

Which “activity change, negative = cytotoxicity” value does the source give for `CNC(=O)C[C@@H]1CC[C@@H]2[C@H](COc3ccc(NC(=O)c4cccc(OC)c4)cc3C(=O)N2C)O1` here?
Its value is 69.2%.

Which “activity change, negative = cytotoxicity” value does the source give for `CNC(=O)C[C@@H]1CC[C@H]2[C@@H](COc3ccc(NC(=O)c4cccc(OC)c4)cc3C(=O)N2C)O1` here?
Its value is 42.2% [at 23.5 µM].

For `Cc1ccc(-c2ccc3c(c2)O[C@H](CN(C)C(=O)CC2CC2)[C@H](C)CN([C@H](C)CO)S3(=O)=O)cc1`, which “activity change, negative = cytotoxicity” value is on record?
The value was -0.183%.

Which “activity change, negative = cytotoxicity” value does the source give for `Cc1ccccc1-c1ccc2c(c1)O[C@@H](CN(C)C(=O)Nc1ccc(F)cc1)[C@@H](C)CN([C@@H](C)CO)S2(=O)=O` here?
Its value is 66.7%.

For `COc1ccc(-c2ccc(C#N)c(OC(=O)c3c(Cl)cccc3Cl)n2)cc1`, which activity change, negative = cytotoxicity is on record?
The activity change, negative = cytotoxicity was -5.32% [at 6 µM].

With `C[C@H]1CN([C@@H](C)CO)S(=O)(=O)c2ccc(C3=CCCC3)cc2O[C@H]1CN(C)Cc1cccnc1` as the compound, how does the “activity change, negative = cytotoxicity” value read?
The value was -21.6%.

For `COCC(=O)N(C[C@@H]1N[C@H](CO)[C@H]1c1ccc(C2=CCCC2)cc1)C(C)C`, which “activity change, negative = cytotoxicity” value is on record?
Its value is 119%.

With `COC(=O)C[C@@H]1CC[C@@H]2[C@@H](COc3ccc(NC(=O)c4cscn4)cc3C(=O)N2C)O1` as the compound, how does the “activity change, negative = cytotoxicity” value read?
Its value is 139%.

Which “activity change, negative = cytotoxicity” value does the source give for `CC(C)Oc1ccc(C(CCN)C2CCCCC2)cc1` (centres undefined) here?
Its value is -62.4%.

With `CO[C@@H]1CN(C)C(=O)c2ccc(NC(=O)Nc3ccc(C(F)(F)F)cc3)cc2OC[C@H](C)NC[C@H]1C` as the compound, how does the “activity change, negative = cytotoxicity” value read?
Its value is 79.2%.

For `COCC(=O)N(C[C@H]1[C@H](c2ccccc2)[C@H](CO)N1C(=O)NC(C)C)C(C)C`, which “activity change, negative = cytotoxicity” value is on record?
Its value is 33.3% [at 23.5 µM].

For `CC(=O)Nc1ccc2c(c1)C(=O)N(C)[C@@H]1CC[C@H](CC(=O)NCCCN3CCOCC3)O[C@@H]1CO2`, which “activity change, negative = cytotoxicity” value is on record?
The value was -0.596% [at 23.5 µM].

Which “activity change, negative = cytotoxicity” value does the source give for `CC(C)(C)c1ccc(S(=O)(=O)NCCc2ccncc2)cc1` here?
The value was 29.4%.

For `COc1ccc(NC(=O)N(C)C[C@@H]2Oc3cc(C#CCC(C)C)ccc3S(=O)(=O)N([C@@H](C)CO)C[C@@H]2C)cc1`, which “activity change, negative = cytotoxicity” value is on record?
The value was -65.6%.

With `COc1cc(-c2nnc(-c3ccco3)o2)ccc1OCc1ccccc1` as the compound, how does the “activity change, negative = cytotoxicity” value read?
Its value is -3.44%.

With `CN1C(=O)c2cc(NC(=O)c3cccc(F)c3)ccc2OC[C@@H]2O[C@H](CC(=O)O)CC[C@H]21` as the compound, how does the “activity change, negative = cytotoxicity” value read?
Its value is 24.4%.

For `O=C(Nc1ccc(F)cc1)N1C[C@H]2[C@@H](c3ccccc31)[C@H](CO)N2C(=O)c1ccncc1`, which “activity change, negative = cytotoxicity” value is on record?
The value was -10.7%.
